An excerpt weighted towards active compounds, which were near 3.7% of everything screened.
NTMT1 inhibitor: Primary qHTS for Inhibitors of N-terminal methyltransferase 1 (NTMT1): MTaseGlo Assay; NTMT1 MTase-Glo SAH luminescence, purified enzyme; Potency, µM (highest dose often 114 µM), hits mostly inhibitors; actives 2.5% (n = 59,000); AID 1645870, 2021; further: nearly all actives have a fitted effect of over 65% in size
FH mod: Identification of activators of human fumarate hydratase by quantitative high-throughput screening; FH coupled MDH/diaphorase resazurin fluorescence, 15 min; Potency, µM (series often up to 79.9 µM), usual class: inhibitors; actives 0.22% (n = 54,000); AID 1347055, 2019; Fumarate hydratase, mitochondrial (Homo sapiens), P07954; further: the screen sought activators but most active calls are inhibition curves; nearly all actives have a fitted effect of over 45% in size
CLK4 inh-1: Confirmation Assay for Inhibitors of CDC-like Kinase 4 (Kinase-Glo Assay): SAR round 2; shares compounds with NTMT1 inhibitor; recombinant Clk4, Kinase-Glo ATP luminescence, 4.5 h; Potency, µM (highest dose often 76.9 µM), hits mostly inhibitors; actives 90% (n = 90); AID 493204, 2011
CLK4 inh-2: Kinase Inhibition Study on Inhibitors of CDC-like Kinase 4 (Reaction Biology data): SAR round 2; shares compounds with NTMT1 inhibitor; Reaction Biology kinase assay, 10 uM ATP; Potency, µM, actives largely listed as inhibitors; actives 100% (n = 65); AID 504421, 2011; calls by dose curve
DYRK1A inh: Kinase Inhibition Study on Inhibitors of Dyrk1a (Reaction Biology data); shares compounds with NTMT1 inhibitor; Reaction Biology kinase assay, 10 uM ATP; Potency, µM, hits mostly inhibitors; actives 90% (n = 65);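 active means compounds that showed inhibition of Dyrk1a and received a fitted potency; inactive means compounds that showed no inhibition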
CLK2 RBC: Kinase Inhibition Study on Inhibitors of CDC-like Kinase 2 (Reaction Biology data); shares compounds with NTMT1 inhibitor; actives 90% (n = 65); AID 504427, 2011; Potency, µM, most hits filed as inhibitors; Reaction Biology kinase assay, 10 uM ATP;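 active means compound that inhibits Clk2 kinase in the dose series, with an IC50 potency reported; inactive means no inhibition seen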
CLK3 inh: Kinase Inhibition Study on Inhibitors of CDC-like Kinase 3 (Reaction Biology data); shares compounds with NTMT1 inhibitor; actives 40% (n = 65); AID 504428, 2011; recombinant CLK3 kinase assay, 10 uM ATP; Potency, µM, actives largely listed as inhibitors;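 active means compounds that inhibited Clk3 enough in the ten-dose series to give a half-maximal potency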
DYRK1B inh: Kinase Inhibition Study on Inhibitors of Dyrk1b (Reaction Biology data); Potency, µM, usual class: inhibitors; actives 80% (n = 65); shares compounds with NTMT1 inhibitor; Recombinant Dyrk1b kinase assay, 10 uM ATP;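 active means compounds whose dose response shows an inhibitor phenotype against the kinase Dyrk1b; inactive means compounds showing no inhibitor phenotype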
Target sequence (Q9Y463 whole entry, looked up): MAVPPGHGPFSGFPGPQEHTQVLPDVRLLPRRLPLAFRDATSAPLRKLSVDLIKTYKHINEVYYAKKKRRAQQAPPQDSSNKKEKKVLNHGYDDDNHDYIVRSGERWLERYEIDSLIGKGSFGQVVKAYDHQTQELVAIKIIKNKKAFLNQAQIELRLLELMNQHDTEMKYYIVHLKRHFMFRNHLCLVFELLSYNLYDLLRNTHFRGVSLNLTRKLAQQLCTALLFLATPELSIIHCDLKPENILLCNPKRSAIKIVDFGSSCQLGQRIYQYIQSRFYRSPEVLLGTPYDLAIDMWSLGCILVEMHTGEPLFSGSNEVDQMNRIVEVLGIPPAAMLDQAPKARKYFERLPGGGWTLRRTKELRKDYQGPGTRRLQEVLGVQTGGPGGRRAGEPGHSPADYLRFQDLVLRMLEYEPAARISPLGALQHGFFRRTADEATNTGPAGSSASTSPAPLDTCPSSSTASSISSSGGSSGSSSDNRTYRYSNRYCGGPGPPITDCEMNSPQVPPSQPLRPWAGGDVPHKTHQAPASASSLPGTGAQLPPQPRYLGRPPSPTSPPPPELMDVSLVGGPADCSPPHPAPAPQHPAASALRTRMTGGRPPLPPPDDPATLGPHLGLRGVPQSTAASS
CLK1 inh: Kinase Inhibition Study on Inhibitors of CDC-like Kinase 1 (Reaction Biology data); shares compounds with NTMT1 inhibitor; recombinant Clk1 kinase assay, 10 uM ATP; Potency, µM, actives largely listed as inhibitors; actives 90% (n = 65); AID 504430, 2011;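 active means compounds that block the splicing kinase Clk1 enough to give a fitted half-inhibition concentration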
Sfp qHTS opt: qHTS Assay for Inhibitos of Bacillus subtilis Sfp phosphopantetheinyl transferase (PPTase): Chemistry Optimization Followup | shares compounds with NTMT1 inhibitor | purified Sfp PPTase enzyme activity, qHTS | Potency, µM (titrated, usually from 114 µM), hits mostly inhibitors | actives 78% (n = 230)
Bsub HM489 growth: qHTS for Inhibitos of Bacillus subtilis Sfp phosphopantetheinyl transferase (PPTase): Chemistry Optimization Followup in B. Subtilis HM489; shares compounds with NTMT1 inhibitor; B. subtilis HM489 (acpS-) growth, BacTiter-Glo, 5 h; Potency, µM (series often up to 114 µM), hits mostly inhibitors; actives 50% (n = 220); AID 540353, 2011
Sfp PPTase gel: Gel-Based Assay for Inhibitos of Bacillus subtilis Sfp phosphopantetheinyl transferase (PPTase): Chemistry Optimization Followup | shares compounds with NTMT1 inhibitor | purified Sfp PPTase, gel-based product detection | Potency, µM (doses to about 250 µM), usual class: inhibitors | actives 54% (n = 220) | AID 540355, 2011
Sfp inh SAR2: qHTS Assay for Inhibitors of Bacillus subtilis Sfp phosphopantetheinyl transferase (PPTase): SAR Round 2; shares compounds with NTMT1 inhibitor; purified Sfp enzyme, PPTase activity, qHTS; Potency, µM (titrated, usually from 57.1 µM), usual class: inhibitors; actives 87% (n = 230)
hGST ctr: qHTS Assay for Inhibitors of Bacillus subtilis Sfp phosphopantetheinyl transferase (PPTase): SAR in hGST A1-1. 55 tested, under 10 active. hGST A1-1 enzyme activity counter-screen, qHTS. Potency, µM (titrated, usually from 114 µM), usual class: inhibitors. shares compounds with NTMT1 inhibitor
HSD17B4 counter: Extended Characterization of HPGD Inhibitors: Counterscreen Against HSD17b4; shares compounds with NTMT1 inhibitor; actives 10% (n = 230); purified HSD17B4, estradiol/NAD+, NADH fluorescence; Potency, µM (doses to about 57.1 µM), hits mostly inhibitors
ALDH1A1 inh: Extended Characterization of HPGD Inhibitors: Counterscreen Against ALDH1A1; shares compounds with NTMT1 inhibitor; recombinant ALDH1A1, NADH fluorescence, propionaldehyde/NAD+; Potency, µM (top dose mostly 57.1 µM), usual class: inhibitors; actives 93% (n = 230)
NNMT counter: Counterscreen qHTS for Inhibitors of N-terminal methyltransferase 1 (NTMT1): NNMT MTaseGlo assay. shares compounds with NTMT1 inhibitor. NNMT MTase-Glo luminescence, SAH detection. Potency, µM (doses to about 57.1 µM), most hits filed as inhibitors. actives 10% (n = 120)
Of the large screens only hits and unclear results are named; the others gave an inactive call (follow-up assays come after a bar, where shown); ! = a repeat was not active. Unless noted, the call rests on the fitted dose curve; in most records, active means well fitted curve in the direction sought with a large enough effect; inconclusive means small, poorly fitted or top-dose-only effect, or another doubt; inactive means no such curve, though single readings can be large; an effect the other way counts as inactive or inconclusive.

FC(F)(F)c1cnc(N2CCN(C(=S)Nc3cc(Cl)ccn3)CC2)c(Cl)c1	NTMT1 inhibitor inconclusive (no result: FH mod) | Sfp qHTS opt 9.37µM | Bsub HM489 growth 11.8µM | Sfp PPTase gel inconclusive | Sfp inh SAR2 1.29µM | HSD17B4 counter inactive | ALDH1A1 inh 3.83µM
C=CCNC1=C2CC(C)CC(OC)C(O)C(C)/C=C(\C)C(OC(N)=O)C(OC)/C=C/C=C(\C)C(=O)NC(=CC1=O)C2=O (centres undefined)	none (no result: FH mod)
CN(C)CCCn1cc(C2=C(c3c[nH]c4ccccc34)C(=O)NC2=O)c2ccccc21	NTMT1 inhibitor 25.1µM | NNMT counter inconclusive
Cc1ccc(CNc2ncnc3ccc(-c4ccc([C@@H](C)O)o4)cc23)o1	NTMT1 inhibitor inconclusive (no result: FH mod) | CLK4 inh-1 0.184µM
COc1cc(O)c(C(CC(=O)N2CCN(c3ccc(F)cc3)CC2)c2ccc3c(c2)OCO3)c(OC)c1 (centres undefined)	none (no result: FH mod)
Cc1ccc(OCCn2c(CCNC(=O)c3ccccc3[N+](=O)[O-])nc3ccccc32)cc1	none (no result: FH mod)
Fc1cc(-c2cccc3ncc(-c4cnn(C5CCNCC5)c4)nc23)cc(F)c1CN1CCOCC1	NTMT1 inhibitor 17.8µM! | NNMT counter inactive
Cc1ccnc(NC(=S)NCCNc2cccc(C(F)(F)F)c2)c1	NTMT1 inhibitor inconclusive (no result: FH mod) | Sfp qHTS opt inconclusive | Bsub HM489 growth inconclusive | Sfp PPTase gel inactive | Sfp inh SAR2 6.46µM | HSD17B4 counter 6.07µM | ALDH1A1 inh 19.2µM
C=C(C)C1CCC(C)C12CC(O)C1(C)OC1C2OC(=O)C(N)CCC(=O)O (centres undefined)	none
Cc1ccnc(NC(=S)N2CC3CN(c4ncc(C(F)(F)F)cc4Cl)CC3C2)c1 (centres undefined)	NTMT1 inhibitor inconclusive (no result: FH mod) | Sfp qHTS opt 0.576µM | Sfp inh SAR2 1.33µM | hGST ctr inactive | HSD17B4 counter inactive | ALDH1A1 inh 0.383µM
Cc1csc(CNc2ncnc3ccc(-c4ccc(C(=O)O)o4)cc23)n1	none (no result: FH mod) | CLK4 inh-1 0.367µM | CLK4 inh-2 1.04 | DYRK1A inh 46.5µM | CLK2 RBC 9.46µM | CLK3 inh inactive | DYRK1B inh 13.4µM | CLK1 inh 16µM
O=C(CN1C(=O)N/C(=C\c2cn(-c3cccc(C(=O)O)c3)cn2)C1=O)Nc1ccc(Cl)cc1	none (no result: FH mod)
CCNC(=O)c1ccc(-c2ccc3ncnc(NCc4nccs4)c3c2)o1	NTMT1 inhibitor inconclusive (no result: FH mod) | CLK4 inh-1 0.519µM | CLK4 inh-2 0.884 | DYRK1A inh 5.06µM | CLK2 RBC 18.9µM | CLK3 inh inactive | DYRK1B inh 4.95µM | CLK1 inh 7µM
Cc1ccc(CNc2ncnc3ccc(-c4ccc(C(=O)O)o4)cc23)o1	none (no result: NTMT1 inhibitor, FH mod) | CLK4 inh-1 0.0733µM | CLK4 inh-2 0.104 | DYRK1A inh 17.4µM | CLK2 RBC 1.36µM | CLK3 inh inactive | DYRK1B inh 4.93µM | CLK1 inh 1.56µM
Cc1noc(C)c1-c1ccc2ncnc(NCc3ccc(C(F)(F)F)o3)c2c1	none (no result: FH mod)

Source: PubChem
